Holding throughout (assay): DAPPL (digital affinity profiling via proximity ligation, sequencing); 10 mM Tris-HCl pH 7.5, 50 mM NaCl, 1 mM DTT, 4% glycerol, room temperature, 30 min; GST-TFs on glutathione beads, 16-mer random dsDNA library, 0.1% formaldehyde crosslink after washing; high values mean tight binding
Test [1] addresses T1, FLI1 (Homo sapiens, UniProt Q01543 1-452).
T1 sequence: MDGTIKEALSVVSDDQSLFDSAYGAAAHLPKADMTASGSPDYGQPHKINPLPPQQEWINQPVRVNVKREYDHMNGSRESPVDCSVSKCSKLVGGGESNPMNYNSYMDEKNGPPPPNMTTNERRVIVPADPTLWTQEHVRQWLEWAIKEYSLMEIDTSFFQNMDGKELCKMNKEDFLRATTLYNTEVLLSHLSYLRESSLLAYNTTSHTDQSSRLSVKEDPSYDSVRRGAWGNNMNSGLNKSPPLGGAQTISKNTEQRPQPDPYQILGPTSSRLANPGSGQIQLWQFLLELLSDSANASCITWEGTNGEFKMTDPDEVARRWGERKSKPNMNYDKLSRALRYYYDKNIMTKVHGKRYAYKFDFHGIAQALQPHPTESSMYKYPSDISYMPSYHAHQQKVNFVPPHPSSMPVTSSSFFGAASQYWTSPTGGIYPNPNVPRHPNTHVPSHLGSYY
The following applies: protein: recombinant; tags: N-terminal GST; dsDNA, one strand shown. The essentials: (§1)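 Binding signal is given per hexamer as its read frequency for a factor divided by its frequency in the tag-only sample. GST-fused human transcription factors were expressed in yeast, captured on glutathione beads, barcoded with DNA and pooled with that sample, then incubated with 200 nmole of a 16-mer random double-stranded DNA library in Tris/NaCl/DTT/glycerol buffer for 30 min at room temperature. The pools were then washed, crosslinked, proximity-ligated, amplified by PCR and sequenced on an Illumina NextSeq500.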

Test [2] addresses T2, ELK1 (Homo sapiens, UniProt P19419 1-428).
T2 sequence: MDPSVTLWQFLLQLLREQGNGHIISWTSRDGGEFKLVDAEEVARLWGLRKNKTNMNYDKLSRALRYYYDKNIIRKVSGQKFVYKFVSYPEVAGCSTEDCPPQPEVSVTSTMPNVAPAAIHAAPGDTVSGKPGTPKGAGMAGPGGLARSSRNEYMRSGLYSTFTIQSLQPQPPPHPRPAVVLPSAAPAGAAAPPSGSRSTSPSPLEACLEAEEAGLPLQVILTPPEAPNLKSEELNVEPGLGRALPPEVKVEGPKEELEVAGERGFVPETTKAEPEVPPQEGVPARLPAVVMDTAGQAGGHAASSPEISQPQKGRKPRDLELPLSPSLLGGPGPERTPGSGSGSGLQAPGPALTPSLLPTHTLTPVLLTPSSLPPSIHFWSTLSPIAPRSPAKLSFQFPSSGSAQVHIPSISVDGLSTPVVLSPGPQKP
The following applies: protein: recombinant; tags: N-terminal GST; dsDNA, one strand shown. The procedure, abridged: as §1

Test [3] deals with T3, GABPA (Homo sapiens, UniProt Q06546 1-454).
T3 sequence: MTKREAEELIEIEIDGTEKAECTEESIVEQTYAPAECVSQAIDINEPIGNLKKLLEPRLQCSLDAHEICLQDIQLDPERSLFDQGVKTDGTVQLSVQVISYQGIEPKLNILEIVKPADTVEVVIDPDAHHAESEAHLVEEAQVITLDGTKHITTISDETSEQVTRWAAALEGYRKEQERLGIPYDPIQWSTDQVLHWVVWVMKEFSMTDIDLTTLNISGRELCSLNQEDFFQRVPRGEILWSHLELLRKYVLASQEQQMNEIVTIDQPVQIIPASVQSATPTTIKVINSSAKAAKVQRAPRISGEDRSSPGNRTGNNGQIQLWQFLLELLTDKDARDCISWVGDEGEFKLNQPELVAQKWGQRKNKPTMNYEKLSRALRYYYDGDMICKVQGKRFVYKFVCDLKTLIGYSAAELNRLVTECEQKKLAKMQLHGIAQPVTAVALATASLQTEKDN
The following applies: protein: recombinant; tags: N-terminal GST; dsDNA, one strand shown. The essentials:
as §1

Test [4] has as its target T4, ERG (Homo sapiens, UniProt P11308 1-479).
T4 sequence: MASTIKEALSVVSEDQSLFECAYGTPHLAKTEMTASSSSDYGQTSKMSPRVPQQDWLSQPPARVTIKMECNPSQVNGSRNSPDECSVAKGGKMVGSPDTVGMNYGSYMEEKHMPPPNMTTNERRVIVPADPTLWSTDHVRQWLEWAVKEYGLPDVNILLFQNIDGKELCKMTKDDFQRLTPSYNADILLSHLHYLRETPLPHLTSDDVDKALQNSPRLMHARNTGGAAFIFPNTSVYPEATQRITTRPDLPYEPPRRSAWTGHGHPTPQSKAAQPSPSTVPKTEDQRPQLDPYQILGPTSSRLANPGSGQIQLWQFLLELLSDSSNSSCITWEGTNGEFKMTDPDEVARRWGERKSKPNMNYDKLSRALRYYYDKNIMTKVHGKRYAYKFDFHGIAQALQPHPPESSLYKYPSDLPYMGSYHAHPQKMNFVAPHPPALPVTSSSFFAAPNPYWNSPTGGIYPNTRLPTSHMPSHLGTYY
The following applies: protein: recombinant; tags: N-terminal GST; dsDNA, one strand shown. The essentials:
as §1

For test [5], the target named is ELF1 (Homo sapiens, UniProt P32519 1-619). The following applies: protein: recombinant; tags: N-terminal GST; dsDNA, one strand shown. The procedure, abridged:
as §1

Test [6] has as its target T5, EHF (Homo sapiens, UniProt Q9NZC4 1-300).
T5 sequence: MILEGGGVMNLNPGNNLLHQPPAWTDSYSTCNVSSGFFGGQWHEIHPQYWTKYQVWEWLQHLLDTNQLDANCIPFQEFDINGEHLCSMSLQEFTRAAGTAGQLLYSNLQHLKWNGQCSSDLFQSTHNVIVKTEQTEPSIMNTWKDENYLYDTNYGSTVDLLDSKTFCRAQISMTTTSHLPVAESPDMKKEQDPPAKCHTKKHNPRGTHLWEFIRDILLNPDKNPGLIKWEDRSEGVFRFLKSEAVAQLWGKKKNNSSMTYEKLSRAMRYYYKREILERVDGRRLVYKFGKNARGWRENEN
The following applies: protein: recombinant; tags: N-terminal GST; dsDNA, one strand shown. The essentials: as §1

Test [7] deals with SPI1 (Homo sapiens, UniProt P17947 1-270). The following applies: protein: recombinant; tags: N-terminal GST; dsDNA, one strand shown. The procedure, abridged:
as §1

The target in test [8] is SPIB (Homo sapiens, UniProt Q01892 1-262). The following applies: protein: recombinant; tags: N-terminal GST; dsDNA, one strand shown. The procedure, abridged:
as §1

Test [9] has as its target T6, ELK3 (Homo sapiens, UniProt P41970 1-407).
T6 sequence: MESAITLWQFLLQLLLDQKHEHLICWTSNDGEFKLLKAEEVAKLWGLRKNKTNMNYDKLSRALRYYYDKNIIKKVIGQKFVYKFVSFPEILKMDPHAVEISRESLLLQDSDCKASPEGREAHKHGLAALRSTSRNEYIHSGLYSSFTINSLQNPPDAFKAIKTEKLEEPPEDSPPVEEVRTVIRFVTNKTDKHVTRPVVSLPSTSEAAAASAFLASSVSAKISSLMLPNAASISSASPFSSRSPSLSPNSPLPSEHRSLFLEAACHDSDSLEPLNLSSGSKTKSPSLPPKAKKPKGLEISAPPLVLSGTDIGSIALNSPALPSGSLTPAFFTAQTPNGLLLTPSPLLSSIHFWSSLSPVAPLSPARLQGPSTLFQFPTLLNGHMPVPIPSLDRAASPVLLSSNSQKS
The following applies: protein: recombinant; tags: N-terminal GST; dsDNA, one strand shown. The essentials: as §1

Test [10] deals with T7, FEV (Homo sapiens, UniProt Q99581 1-238).
T7 sequence: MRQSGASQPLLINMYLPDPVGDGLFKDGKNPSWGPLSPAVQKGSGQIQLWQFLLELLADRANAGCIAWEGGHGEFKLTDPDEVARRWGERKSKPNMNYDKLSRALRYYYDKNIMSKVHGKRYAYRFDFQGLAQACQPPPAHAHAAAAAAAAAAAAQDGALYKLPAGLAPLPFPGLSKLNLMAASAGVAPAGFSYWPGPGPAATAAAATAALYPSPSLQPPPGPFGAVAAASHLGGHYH
The following applies: protein: recombinant; tags: N-terminal GST; dsDNA, one strand shown. The essentials:
as §1

Test [11] addresses ETV5 (Homo sapiens, UniProt P41161 1-510). The following applies: protein: recombinant; tags: N-terminal GST; dsDNA, one strand shown. The essentials:
as §1

For test [12], the target named is HSF1 (Homo sapiens, UniProt Q00613 1-529). The following applies: protein: recombinant; tags: N-terminal GST; chain copies: 3; dsDNA, one strand shown. The procedure, abridged:
as §1

The target of test [13] is T8, SPIC (Homo sapiens, UniProt Q8N5J4 1-248).
T8 sequence: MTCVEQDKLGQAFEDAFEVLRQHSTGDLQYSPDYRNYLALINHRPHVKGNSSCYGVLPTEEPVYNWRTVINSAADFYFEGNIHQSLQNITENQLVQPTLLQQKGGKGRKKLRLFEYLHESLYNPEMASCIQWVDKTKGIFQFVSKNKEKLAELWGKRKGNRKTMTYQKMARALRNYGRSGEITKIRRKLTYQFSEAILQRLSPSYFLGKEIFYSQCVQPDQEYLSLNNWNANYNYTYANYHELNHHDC
The following applies: protein: recombinant; tags: N-terminal GST; dsDNA, one strand shown. The procedure, abridged: as §1

Test [14] deals with ELF4 (Homo sapiens, UniProt Q99607 1-663). The following applies: protein: recombinant; tags: N-terminal GST; dsDNA, one strand shown. The essentials: as §1
Test [15] has as its target T9, ELK4 (Homo sapiens, UniProt P28324-2 1-405).
T9 sequence: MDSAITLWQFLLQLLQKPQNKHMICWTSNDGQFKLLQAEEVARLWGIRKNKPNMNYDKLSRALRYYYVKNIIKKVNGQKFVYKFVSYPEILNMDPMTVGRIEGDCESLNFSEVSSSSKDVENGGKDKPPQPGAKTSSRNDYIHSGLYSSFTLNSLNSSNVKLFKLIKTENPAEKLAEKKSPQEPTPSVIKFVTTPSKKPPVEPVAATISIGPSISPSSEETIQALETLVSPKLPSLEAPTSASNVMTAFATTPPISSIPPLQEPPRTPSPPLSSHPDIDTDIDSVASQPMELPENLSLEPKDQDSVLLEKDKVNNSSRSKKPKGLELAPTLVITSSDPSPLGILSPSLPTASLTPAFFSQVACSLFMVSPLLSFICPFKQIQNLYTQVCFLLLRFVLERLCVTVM
The following applies: protein: recombinant; tags: N-terminal GST; dsDNA, one strand shown. The essentials: as §1

Test [16] has as its target T10, ETV2 (Homo sapiens, UniProt O00321 1-342).
T10 sequence: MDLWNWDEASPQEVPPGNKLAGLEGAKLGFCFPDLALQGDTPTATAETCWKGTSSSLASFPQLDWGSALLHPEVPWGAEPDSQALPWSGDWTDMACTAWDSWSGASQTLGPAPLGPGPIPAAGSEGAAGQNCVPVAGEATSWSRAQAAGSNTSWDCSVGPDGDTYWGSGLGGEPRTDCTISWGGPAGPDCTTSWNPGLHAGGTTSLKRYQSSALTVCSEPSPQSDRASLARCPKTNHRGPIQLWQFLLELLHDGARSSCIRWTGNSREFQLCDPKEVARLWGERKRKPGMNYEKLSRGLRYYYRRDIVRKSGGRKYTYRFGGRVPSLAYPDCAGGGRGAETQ
The following applies: protein: recombinant; tags: N-terminal GST; dsDNA, one strand shown. The essentials:
as §1

Test [17] concerns the target T11, ELF3 (Homo sapiens, UniProt P78545 1-371).
T11 sequence: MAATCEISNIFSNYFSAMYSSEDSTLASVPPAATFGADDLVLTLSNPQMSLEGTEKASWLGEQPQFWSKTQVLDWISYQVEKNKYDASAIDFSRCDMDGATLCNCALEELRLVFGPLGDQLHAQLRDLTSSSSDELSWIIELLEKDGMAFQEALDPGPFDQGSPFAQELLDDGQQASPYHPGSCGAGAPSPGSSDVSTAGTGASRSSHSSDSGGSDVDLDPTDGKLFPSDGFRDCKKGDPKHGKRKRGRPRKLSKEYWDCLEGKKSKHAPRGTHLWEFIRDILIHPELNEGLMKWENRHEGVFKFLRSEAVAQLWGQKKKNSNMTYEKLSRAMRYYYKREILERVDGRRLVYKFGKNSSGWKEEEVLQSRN
The following applies: protein: recombinant; tags: N-terminal GST; dsDNA, one strand shown. The essentials: as §1

The target in test [18] is CRX (Homo sapiens, UniProt O43186 1-299). The following applies: protein: recombinant; tags: N-terminal GST; dsDNA, one strand shown. The essentials:
as §1

Test [19] has as its target ETV1 (Homo sapiens, UniProt P50549 1-477). The following applies: protein: recombinant; tags: N-terminal GST; dsDNA, one strand shown. The procedure, abridged: as §1

Sequence of ELF1 (P32519 whole entry): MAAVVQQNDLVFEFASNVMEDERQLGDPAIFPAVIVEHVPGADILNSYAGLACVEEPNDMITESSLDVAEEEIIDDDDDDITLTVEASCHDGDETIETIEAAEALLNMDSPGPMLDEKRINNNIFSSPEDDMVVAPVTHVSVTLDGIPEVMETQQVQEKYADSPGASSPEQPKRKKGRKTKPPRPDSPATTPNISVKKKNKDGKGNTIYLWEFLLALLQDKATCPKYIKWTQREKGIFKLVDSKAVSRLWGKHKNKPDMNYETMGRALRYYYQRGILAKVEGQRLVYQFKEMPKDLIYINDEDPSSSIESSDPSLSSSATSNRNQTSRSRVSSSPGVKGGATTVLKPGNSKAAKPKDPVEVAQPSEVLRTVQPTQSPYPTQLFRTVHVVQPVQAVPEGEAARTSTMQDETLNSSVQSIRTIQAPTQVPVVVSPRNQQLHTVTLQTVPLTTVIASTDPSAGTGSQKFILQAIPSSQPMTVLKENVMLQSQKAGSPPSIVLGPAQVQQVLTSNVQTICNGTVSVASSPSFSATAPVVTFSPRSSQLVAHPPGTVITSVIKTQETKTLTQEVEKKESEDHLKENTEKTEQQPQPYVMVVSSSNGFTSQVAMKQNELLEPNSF
Sequence of SPIB (Q01892 whole entry): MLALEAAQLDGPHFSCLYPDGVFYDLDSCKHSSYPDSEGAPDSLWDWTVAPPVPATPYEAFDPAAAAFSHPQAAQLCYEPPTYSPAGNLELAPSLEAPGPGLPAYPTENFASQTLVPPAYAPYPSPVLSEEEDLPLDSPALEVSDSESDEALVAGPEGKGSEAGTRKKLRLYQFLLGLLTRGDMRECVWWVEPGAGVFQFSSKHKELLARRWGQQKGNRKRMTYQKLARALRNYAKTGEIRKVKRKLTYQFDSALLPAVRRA
Sequence of CRX (O43186 whole entry): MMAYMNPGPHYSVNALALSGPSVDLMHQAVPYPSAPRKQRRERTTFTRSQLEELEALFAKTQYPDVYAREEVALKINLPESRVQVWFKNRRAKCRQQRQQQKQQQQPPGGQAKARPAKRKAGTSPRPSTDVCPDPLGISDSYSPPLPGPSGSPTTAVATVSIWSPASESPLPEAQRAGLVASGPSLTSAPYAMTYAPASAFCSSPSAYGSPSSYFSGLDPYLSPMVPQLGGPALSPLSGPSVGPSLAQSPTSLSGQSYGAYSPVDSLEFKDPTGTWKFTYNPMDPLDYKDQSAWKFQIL
Sequence of ETV1 (P50549 whole entry): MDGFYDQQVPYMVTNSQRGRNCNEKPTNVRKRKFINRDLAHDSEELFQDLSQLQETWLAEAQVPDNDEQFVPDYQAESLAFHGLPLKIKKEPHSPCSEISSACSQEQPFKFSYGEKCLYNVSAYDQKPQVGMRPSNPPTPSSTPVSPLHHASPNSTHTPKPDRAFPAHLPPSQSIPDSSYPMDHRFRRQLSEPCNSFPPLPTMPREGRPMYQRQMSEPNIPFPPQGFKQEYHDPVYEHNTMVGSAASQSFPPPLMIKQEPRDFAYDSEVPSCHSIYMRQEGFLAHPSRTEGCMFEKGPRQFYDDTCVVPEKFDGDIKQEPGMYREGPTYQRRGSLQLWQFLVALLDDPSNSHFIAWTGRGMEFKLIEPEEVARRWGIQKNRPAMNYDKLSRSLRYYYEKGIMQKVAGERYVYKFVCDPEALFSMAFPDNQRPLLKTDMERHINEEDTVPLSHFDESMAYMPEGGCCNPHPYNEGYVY
Sequence of HSF1 (Q00613 whole entry): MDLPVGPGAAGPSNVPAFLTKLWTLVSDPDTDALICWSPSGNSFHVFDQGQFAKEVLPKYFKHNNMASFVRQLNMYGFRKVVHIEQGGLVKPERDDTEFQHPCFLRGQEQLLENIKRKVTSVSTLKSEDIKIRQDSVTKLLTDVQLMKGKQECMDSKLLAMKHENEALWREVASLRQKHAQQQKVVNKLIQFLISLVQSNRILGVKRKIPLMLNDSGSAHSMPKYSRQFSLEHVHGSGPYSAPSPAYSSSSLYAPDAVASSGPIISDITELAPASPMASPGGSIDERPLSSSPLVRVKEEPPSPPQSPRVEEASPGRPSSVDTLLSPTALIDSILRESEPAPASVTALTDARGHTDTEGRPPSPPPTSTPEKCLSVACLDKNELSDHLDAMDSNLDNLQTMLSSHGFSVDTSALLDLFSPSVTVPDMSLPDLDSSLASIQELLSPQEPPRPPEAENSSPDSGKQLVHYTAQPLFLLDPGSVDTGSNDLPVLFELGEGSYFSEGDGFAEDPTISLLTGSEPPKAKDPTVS
Sequence of ETV5 (P41161 whole entry): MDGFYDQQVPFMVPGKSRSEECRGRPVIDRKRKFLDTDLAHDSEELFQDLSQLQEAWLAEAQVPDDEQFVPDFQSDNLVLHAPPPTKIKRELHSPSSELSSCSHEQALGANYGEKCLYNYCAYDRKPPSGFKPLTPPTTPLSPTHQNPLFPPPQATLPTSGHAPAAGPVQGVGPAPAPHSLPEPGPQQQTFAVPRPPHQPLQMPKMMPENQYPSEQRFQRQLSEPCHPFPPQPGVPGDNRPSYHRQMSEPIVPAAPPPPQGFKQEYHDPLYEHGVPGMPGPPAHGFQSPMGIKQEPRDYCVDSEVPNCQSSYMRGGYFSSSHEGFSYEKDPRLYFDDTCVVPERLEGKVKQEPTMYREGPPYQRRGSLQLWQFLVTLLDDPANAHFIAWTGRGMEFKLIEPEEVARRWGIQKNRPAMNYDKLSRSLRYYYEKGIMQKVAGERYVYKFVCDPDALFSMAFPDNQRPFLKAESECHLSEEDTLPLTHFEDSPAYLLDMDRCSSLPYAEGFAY
Sequence of ELF4 (Q99607 whole entry): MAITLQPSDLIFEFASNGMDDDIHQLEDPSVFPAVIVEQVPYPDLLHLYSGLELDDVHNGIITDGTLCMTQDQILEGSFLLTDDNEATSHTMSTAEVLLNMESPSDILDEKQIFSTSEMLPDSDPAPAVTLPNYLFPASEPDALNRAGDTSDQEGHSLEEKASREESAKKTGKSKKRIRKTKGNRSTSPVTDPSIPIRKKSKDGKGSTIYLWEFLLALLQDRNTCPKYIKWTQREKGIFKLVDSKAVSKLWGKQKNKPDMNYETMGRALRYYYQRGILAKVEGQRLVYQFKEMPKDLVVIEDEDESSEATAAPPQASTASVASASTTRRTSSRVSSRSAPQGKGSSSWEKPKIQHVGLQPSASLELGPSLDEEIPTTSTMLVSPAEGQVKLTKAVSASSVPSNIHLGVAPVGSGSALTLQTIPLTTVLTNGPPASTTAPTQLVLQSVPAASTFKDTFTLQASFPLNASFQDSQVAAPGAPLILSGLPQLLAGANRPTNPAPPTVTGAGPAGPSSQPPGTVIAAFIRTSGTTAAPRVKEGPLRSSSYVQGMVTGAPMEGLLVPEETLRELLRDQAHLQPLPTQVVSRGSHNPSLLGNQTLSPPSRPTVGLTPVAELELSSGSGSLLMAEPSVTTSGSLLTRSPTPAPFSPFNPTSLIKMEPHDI

On to TCCACT, for which the binding signal was 1.47 fold enrichment (6-mer frequency, TF over GST control) in test [1]; 1.52 fold enrichment (6-mer frequency, TF over GST control) in test [2]; 1.51 fold enrichment (6-mer frequency, TF over GST control) in test [3]; 1.54 fold enrichment (6-mer frequency, TF over GST control) in test [4]; 1.5 fold enrichment (6-mer frequency, TF over GST control) in [5]; 1.36 fold enrichment (6-mer frequency, TF over GST control) in [6]. For the same sequence, the binding signal is 1.5 fold enrichment (6-mer frequency, TF over GST control) in test [7]; 1.39 fold enrichment (6-mer frequency, TF over GST control) in test [8]; 1.49 fold enrichment (6-mer frequency, TF over GST control) in test [9]; 1.54 fold enrichment (6-mer frequency, TF over GST control) in [10]; 1.49 fold enrichment (6-mer frequency, TF over GST control) in [11]; 1.47 fold enrichment (6-mer frequency, TF over GST control) in test [12]. For the same sequence, the binding signal in test [13] is 1.4 fold enrichment (6-mer frequency, TF over GST control); in test [14] it was 1.51 fold enrichment (6-mer frequency, TF over GST control); in test [15], 1.49 fold enrichment (6-mer frequency, TF over GST control); in test [16] it was 1.48 fold enrichment (6-mer frequency, TF over GST control); in test [17], 1.25 fold enrichment (6-mer frequency, TF over GST control); in test [18], 1.33 fold enrichment (6-mer frequency, TF over GST control). Further, the binding signal in [19] is 1.41 fold enrichment (6-mer frequency, TF over GST control).

These data come from article PMC7862700, “An all-to-all approach to the identification of sequence-specific readers for epigenetic DNA modifications on cytosine”.
